# S16 F2sN tox – Cell viability qHTS assay in S16 Pmp22-F2sN cells. AID 1508642, 2021. S16 Pmp22-F2sN Schwann cells viability, CellTiter-Glo, 24 h. 43,000 compounds, 0.48% hits. Potency, µM (series often up to 57.5 µM), for the others: at the highest dose activity change, negative = cytotoxicity, actives largely listed as cytotoxic; also: potency is read from the fitted curve at half-maximal effect; % is scaled to controls: 0 for no effect and ±100 for the full control effect; nearly all actives have a fitted effect of over 65% in size
#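 Luminescence from CellTiter-Glo, read by CCD camera after a 15 min room-temperature incubation, served as the viability signal. Reporter Schwann cells (S16 Pmp22-F2sN) had been treated with pin-transferred compounds for 24 h at 37C.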
# GALC G270D act – A Novel Cell-Based Assay to Identify Small Molecules for B -Galactocerebrosidase; P54803; AID 1159614, 2016; 45,000 compounds, 0.1% hits; 145M-Twi-hGALC-G270D cells (Twitcher mouse brain line with human GALC G270D), HMU-beta-Gal fluorescence, 48 h; Potency, µM (titrated, usually from 57.5 µM), most hits filed as activators; also: potency is read from the fitted curve at half-maximal effect; 0% is about no effect; nearly all actives have a fitted effect of over 65% in size
#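 Live 145M-Twi cells (Twitcher mouse brain-derived, GALC-null) stably expressing human GALC-G270D, with a wild-type GALC line, were compound-treated. Residual GALC activity was then read as fluorescence from 0.1 mM final HMU-β-gal at pH 5.2; higher signal means activation.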
# NTMT1 inh – Primary qHTS for Inhibitors of N-terminal methyltransferase 1 (NTMT1): MTaseGlo Assay. NTMT1 MTase-Glo SAH luminescence, purified enzyme. Potency, µM (top dose mostly 114 µM), inactives show top-dose activity change, negative = inhibition, usual class: inhibitors. 59,000 compounds, 2.5% hits;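 also: potency is read from the fitted curve at half-maximal effect; plate controls were DMSO vehicle for no effect and no enzyme for full effect; nearly all actives have a fitted effect of over 65% in size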
# Target sequence (Q9BV86 whole entry, looked up): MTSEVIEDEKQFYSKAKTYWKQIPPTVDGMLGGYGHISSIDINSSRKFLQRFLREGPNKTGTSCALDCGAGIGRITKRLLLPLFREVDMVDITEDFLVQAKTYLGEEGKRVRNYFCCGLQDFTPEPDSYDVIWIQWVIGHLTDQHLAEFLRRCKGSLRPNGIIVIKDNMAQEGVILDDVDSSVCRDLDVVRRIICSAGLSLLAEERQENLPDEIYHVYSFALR
# SKOV3 invasion – Primary qHTS assay for Inhibitors of ovarian cancer metastasis using an organotypic tumor microenvironment (TME) model | 46,000 compounds, 0.1% hits | SKOV3ip1-GFP adhesion/invasion on 3D omental model, fluorescence | Potency, µM (highest dose often 45.8 µM), inactives show at the highest dose activity change, negative = inhibition, hits mostly inhibitors;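 also: potency is read from the fitted curve at half-maximal effect; plate controls were DMSO wells for no effect and tomatine positive control wells for full effect; nearly all actives have a fitted effect of over 65% in size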
#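 Adhesion/invasion was scored as fixed GFP-labeled SKOV3ip1 cell counts (488/509 nm), normalized to DMSO and tomatine controls. Cancer cells in serum-free medium, with four compound doses (0.36-46 umol/L), sat 2 hr at RT then 16 hr at 37 C on a 48 hr fibroblast/mesothelial/ECM culture.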
# mTORC1 inh – Acumen qHTS Assay for Inhibitors of the mTORC1 Signaling Pathway in MEF (Tsc2-/-, p53-/-) Cells: Sytravon. 44,000 compounds, 0.78% hits. Tsc2-/- p53-/- MEF, phospho-rpS6 immunofluorescence/PI, 24 h. Potency, µM (series often up to 38.3 µM), without a hit: top-dose activity change, negative = inhibition, usual class: inhibitors;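 also: potency is read from the fitted curve at half-maximal effect; plate controls were DMSO for no effect and rapamycin for full effect; nearly all actives have a fitted effect of over 50% in size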
#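 Tsc2-/-, p53-/- mouse embryonic fibroblasts (empty-vector line) exposed to compound 24 hrs at 37 C, fixed, immunostained for phospho-rpS6 and counterstained with propidium iodide. Acumen laser scanning gives % positive cells from Alexa 488/PI ratio, thresholded using 7.5 nM rapamycin; PI count gives viability.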
# PMP22 txn prim – Cell-based coincidence reporter assay to measure PMP22 gene transcription in S16 Pmp22-F2sN cells - Primary screen | S16 Pmp22-F2sN Schwann cells (luciferase reporters placed in the Pmp22 gene), FLuc/NLuc coincidence luminescence, 24 h | Potency, µM (highest dose often 57.5 µM), for inactives: at the highest dose activity change, negative = inhibition, actives largely listed as inhibitors | 43,000 compounds, 2% hits | AID 1508649, 2021; active = clear falling dose curves in both reporters; inconclusive = both reporters move, but less clearly or upward; inactive = either reporter flat; the % is the NLuc reporter signal; also: potency is read from the fitted curve at half-maximal effect; % is scaled to controls: 0 for no effect and ±100 for the full control effect
#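 Schwann cells carrying the coincidence reporter were exposed to library compounds for 24 h at 37C, then lysed and read for FLuc and, after quenching, NLuc luminescence on a CCD imager.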
# NLuc saturating – Biochemical NLuc saturation counterscreen for small molecule modulators of PMP22 gene expression - Nano-Glo assay; shares compounds with PMP22 txn prim; Secreted NLuc enzyme (filtered S16 cell medium), Nano-Glo luminescence; Potency, µM (top dose mostly 57.5 µM), for inactives: top-dose activity change, negative = inhibition, actives largely listed as inhibitors; 690 compounds, 4% hits; AID 1508638, 2021; also: potency is read from the fitted curve at half-maximal effect; % is scaled to controls: 0 for no effect and ±100 for the full control effect
# NLuc Km counter – Biochemical coelenterazine-based NLuc counterscreen for small molecule modulators of PMP22 gene expression - Km assay. shares compounds with PMP22 txn prim. secreted NLuc enzyme, coelenterazine luminescence, Km conditions. 690 compounds, 5% hits. AID 1508639, 2021. Potency, µM (series often up to 57.5 µM), without a hit: at the highest dose activity change, negative = inhibition, usual class: inhibitors; also: potency is read from the fitted curve at half-maximal effect; % is scaled to controls: 0 for no effect and ±100 for the full control effect
# FLuc counter – Biochemical FLuc counterscreen for small molecule modulators of PMP22 gene expression; shares compounds with PMP22 txn prim; 690 tested, under 10 active; purified P. pyralis FLuc, luminescence, 10 min; Potency, µM (top dose mostly 57.5 µM), without a hit: top-dose activity, negative = inhibition, most hits filed as inhibitors; AID 1508640, 2021; also: % of control where 0% means no effect
# Target sequence (P08659 whole entry, looked up): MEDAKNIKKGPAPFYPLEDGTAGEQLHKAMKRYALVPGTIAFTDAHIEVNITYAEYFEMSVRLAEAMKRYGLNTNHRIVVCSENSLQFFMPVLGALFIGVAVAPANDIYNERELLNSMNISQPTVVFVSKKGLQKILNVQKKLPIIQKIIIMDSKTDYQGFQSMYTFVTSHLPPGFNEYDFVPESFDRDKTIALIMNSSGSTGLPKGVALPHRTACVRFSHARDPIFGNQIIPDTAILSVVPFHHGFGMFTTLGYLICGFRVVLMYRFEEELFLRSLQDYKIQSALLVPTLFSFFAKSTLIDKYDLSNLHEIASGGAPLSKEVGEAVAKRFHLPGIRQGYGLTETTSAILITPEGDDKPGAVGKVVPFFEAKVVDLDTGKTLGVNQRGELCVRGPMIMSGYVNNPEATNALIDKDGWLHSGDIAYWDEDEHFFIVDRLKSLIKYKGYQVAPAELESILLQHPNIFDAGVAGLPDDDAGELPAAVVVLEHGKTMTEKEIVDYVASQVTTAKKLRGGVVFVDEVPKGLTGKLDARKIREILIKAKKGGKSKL
# S16 viab conf – Cell viability qHTS assay in S16 Pmp22-F2sN cells - Confirmatory screen. AID 1508641, 2021. Potency, µM (titrated, usually from 57.5 µM), for inactives: at the highest dose activity change, negative = viability loss, hits mostly cytotoxic. S16 Schwann cells viability, CellTiter-Glo ATP luminescence, 24 h. shares compounds with PMP22 txn prim. 690 compounds, 7% hits; also: potency is read from the fitted curve at half-maximal effect; % is scaled to controls: 0 for no effect and ±100 for the full control effect
# PMP22 txn conf – Cell-based coincidence reporter assay to measure PMP22 gene transcription in S16 Pmp22-F2sN cells - Confirmatory screen | AID 1508646, 2021 | S16 Schwann cells Pmp22-F2sN, dual luciferase, 24 h | 690 compounds, 22% hits | shares compounds with PMP22 txn prim | Potency, µM (top dose mostly 57.5 µM), inactives show at the highest dose activity change, negative = inhibition, hits mostly inhibitors; active = clear falling dose curves in both reporters; inconclusive = both reporters move, but less clearly or upward; inactive = either reporter flat; the % is the FLuc reporter signal; also: potency is read from the fitted curve at half-maximal effect
# PMP22 prot conf – Cell-based HiBiT reporter assay to measure PMP22 protein expression in S16 Pmp22-HiBiT cells - Confirmatory screen | Potency, µM (highest dose often 27.9 µM), for inactives: at the highest dose activity change, negative = inhibition, usual class: inhibitors | AID 1508647, 2021 | shares compounds with PMP22 txn prim | 95 tested, under 10 active | S16 Schwann cells Pmp22-HiBiT, luminescence, 48 h
# Starred values were filed as active, the others as inactive; i = inactive; ? = inconclusive; . = no result given; [ ] = remark or other dose. Compounds with a hit are over-represented: about 3.6% of the library has one in this group of screens. Unless noted, calls follow the shape of the dose curve; as a rule, active = well fitted curve in the direction sought with a large enough effect; inconclusive = small, poorly fitted or top-dose-only effect, or another doubt; inactive = no such curve, though single readings can be large; an effect the other way counts as inactive or inconclusive.
SMILES,S16 F2sN tox,GALC G270D act,NTMT1 inh,SKOV3 invasion,mTORC1 inh,PMP22 txn prim,NLuc saturating,NLuc Km counter,FLuc counter,S16 viab conf,PMP22 txn conf,others
O=[S+]([O-])(Nc1cnc2ccccc2c1)c1ccc(NCc2ccc(Cl)cc2O)cc1,.,.,0.3%[57.5 µM],.,.,.,.,.,.,.,.,
COc1ccc(C(=O)c2oc3ccccc3c2NC(=O)c2ccc(F)cc2)cc1,3.1%,i,10.8%,i,9.6%,-19.5%,.,.,.,.,.,
CCC(C)(O)C(O)C(=O)OCc1ccc(O[C@@H]2O[C@H](CO)[C@@H](O)[C@H](O)[C@H]2O)cc1 (stereo not given in full),.,.,4.3%[29.8 µM],.,.,.,.,.,.,.,.,
COc1ccc(C(=O)c2ccc(-c3no[n+]([O-])c3C#N)cc2)cc1,.,.,5.5%,.,.,.,.,.,.,.,.,
Cc1ccc(S(=O)(=O)Nc2ccccc2C(=O)Nc2nc(-c3ccccc3)c(C)s2)cc1,.,.,-5.8%[57.5 µM],.,.,.,.,.,.,.,.,
COCC(c1ccc(C(F)(F)F)cc1)N1CCN(C2(C)CCN(C(=O)c3c(C)ncnc3C)CC2)CC1C (stereo not given),.,.,3.9%[57.5 µM],.,.,.,.,.,.,.,.,
COc1ccccc1Nc1c2c(nc3ccc(NC(=O)/C=C/c4cccc(OC)c4OC)cc13)CCCC2,25.1µM*,i,10.4%,-14.3%,4.14µM*,10.6µM*,-5.7%,3.6%,2.3%,?,7.74µM*,PMP22 prot conf=38.4%
CCc1ccc(NC(=O)c2ccc3nc(C(C)C)oc3c2)cc1,?,i,-13.2%,2.8%,1.9%,?,.,.,.,.,.,
O=C(CSc1nc2c(sc3ccccc32)c(=O)n1CCCC(=O)NC1CCCC1)Nc1ccc(F)cc1,?,i,8.5%,i,-0.9%,?,-13.3%,12.2%,-15.1%,-30.7%,10.9µM*,
COc1ccc(C)cc1NS(=O)(=O)c1ccc(-c2cnc(C3CC3)o2)cc1,?,i,4.4%,i,-0.2%,5.55µM*,-9.3%,?,-0.9%,-25.7%,?,PMP22 prot conf=?
O=C(Nc1ccc(-c2nc3ccccc3[nH]2)cc1)Nc1ccc2c(c1)OCCO2,.,.,6.6%[57.5 µM],.,.,.,.,.,.,.,.,
COc1ccc(CC(=O)Nc2sc3c(c2C(=O)Nc2cccc(C)c2)CCCCC3)cc1,25.1µM*,i,0.8%,-1.0%,9.27µM*,10µM*,-15.2%,5.6%,-13.5%,?,?,
COc1cc(-c2noc(-c3ccc(NCc4ccco4)c([N+](=O)[O-])c3)n2)cc(OC)c1OC,4.3%,i,-1.5%,11.5%,-0.3%,3.25µM*,?,?,-0.9%,-11.9%,?,
Cn1c(=O)oc2cc(S(=O)(=O)N3CCCC(C(=O)N4CCN(c5ccc(Cl)cc5)CC4)C3)ccc21 (stereo not given),?,i,4.5%,i,-2.1%,5.12µM*,?,5.1%,2.3%,-22.3%,15.1µM*,PMP22 prot conf=?
CCc1ccccc1NC(=O)c1ccc2nc(C(C)C)oc2c1,?,i,-8.3%,?,-9.4%,16.8µM*,?,?,-5.5%,-13.9%,-8.9%,
CCOC(=O)c1c(NC(=O)c2ccc(S(=O)(=O)N3CCC(C)CC3)cc2)sc2c1CCN(C)C2,?,i,?,?,14.7µM*,17.8µM*,?,?,6.4%,?,18.3µM*,
COc1ccc(Cn2c(=O)[nH]c3cc(C(=O)N4CCN(c5cccc(OC)c5)CC4)ccc3c2=O)cc1,-0.9%,i,?,i,-15.3%,?,.,.,.,.,.,
Cc1cc(Br)ccc1NC(=O)C1CCCN(S(=O)(=O)c2cccc3nonc23)C1 (stereo not given),13.1%,i,8.4%,i,-16.2%,?,.,.,.,.,.,
